NCOA1 inh = human NCOA1 inhibition; HEK293 GAL4-SRC1 luciferase reporter, luminescence; inhibition, % at 3.6 µM; 360,000 compounds, 0.12% hits;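 active means inhibition above the campaign mean plus 3 SD, with each screening campaign given its own cutoff, cut at about 60% in these data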;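 further: 0% = DMSO treated cells and 100% = gossypol at 36 µM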
Target sequence (Q15788 whole entry, looked up, the tested form may be a part): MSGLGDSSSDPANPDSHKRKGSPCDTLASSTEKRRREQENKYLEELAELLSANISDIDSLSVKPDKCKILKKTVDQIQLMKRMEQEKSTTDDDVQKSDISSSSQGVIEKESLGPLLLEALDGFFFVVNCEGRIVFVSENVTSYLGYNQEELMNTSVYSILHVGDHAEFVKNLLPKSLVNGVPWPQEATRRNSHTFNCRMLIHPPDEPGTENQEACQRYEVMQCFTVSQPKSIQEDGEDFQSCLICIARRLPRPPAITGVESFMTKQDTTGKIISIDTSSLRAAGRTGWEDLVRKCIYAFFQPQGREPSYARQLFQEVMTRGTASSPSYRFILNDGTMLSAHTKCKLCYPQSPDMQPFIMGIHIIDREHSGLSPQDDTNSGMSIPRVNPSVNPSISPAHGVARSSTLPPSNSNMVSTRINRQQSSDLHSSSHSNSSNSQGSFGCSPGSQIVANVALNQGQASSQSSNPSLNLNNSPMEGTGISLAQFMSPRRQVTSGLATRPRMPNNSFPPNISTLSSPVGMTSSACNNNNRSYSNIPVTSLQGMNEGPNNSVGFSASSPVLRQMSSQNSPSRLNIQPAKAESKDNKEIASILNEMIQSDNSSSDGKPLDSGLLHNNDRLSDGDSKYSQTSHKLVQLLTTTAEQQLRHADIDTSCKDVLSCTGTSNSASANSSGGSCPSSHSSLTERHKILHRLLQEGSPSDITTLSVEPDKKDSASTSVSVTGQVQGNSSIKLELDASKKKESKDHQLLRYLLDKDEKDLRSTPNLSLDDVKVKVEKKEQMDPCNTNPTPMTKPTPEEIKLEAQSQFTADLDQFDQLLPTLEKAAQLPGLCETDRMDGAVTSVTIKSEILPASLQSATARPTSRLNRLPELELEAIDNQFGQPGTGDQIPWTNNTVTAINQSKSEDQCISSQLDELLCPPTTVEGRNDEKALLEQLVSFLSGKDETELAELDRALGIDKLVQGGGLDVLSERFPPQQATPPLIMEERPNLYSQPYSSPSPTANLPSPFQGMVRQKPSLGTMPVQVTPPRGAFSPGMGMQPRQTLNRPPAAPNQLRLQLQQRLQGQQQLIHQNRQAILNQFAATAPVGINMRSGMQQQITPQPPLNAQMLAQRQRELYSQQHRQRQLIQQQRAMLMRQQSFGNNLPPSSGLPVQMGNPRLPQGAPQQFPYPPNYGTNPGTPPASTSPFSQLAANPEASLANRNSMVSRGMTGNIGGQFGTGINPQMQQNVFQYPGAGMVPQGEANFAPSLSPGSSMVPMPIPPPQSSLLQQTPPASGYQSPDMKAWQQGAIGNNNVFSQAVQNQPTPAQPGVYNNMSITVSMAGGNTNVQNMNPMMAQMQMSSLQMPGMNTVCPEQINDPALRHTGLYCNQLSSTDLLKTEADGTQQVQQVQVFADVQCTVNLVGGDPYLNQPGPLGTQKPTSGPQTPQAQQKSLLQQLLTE
NCOA3 inh = inhibits human SRC3 coactivator; Q9Y6Q9; HEK293 GAL4-SRC3 luciferase reporter, luminescence; inhibition, % at 3.6 µM; 360,000 compounds, 0.17% hits;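 active means inhibition above a per-campaign cutoff, the mean of all compounds plus 3 SD, cut at about 60% in these data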;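 further: 0% = DMSO-treated cells and 100% = gossypol-treated cells at 36 µM; higher means less SRC3-driven luciferase light from the GAL4 reporter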
SRC2 inh = inhibits human steroid receptor coactivator 2; Q15596; HEK293 GAL4-SRC2 luciferase reporter, luminescence; inhibition, % at 9 µM; 370,000 compounds, 0.17% hits; AID 651957;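 active means inhibition above the mean inhibition of all tested compounds plus 3 SD, set per campaign, cut at about 52% in these data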;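 further: 0% = DMSO treated cells and 100% = cells given Gossypol at 36 µM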
Gli-Sufu block = antagonists of Gli-Sufu signaling. inhibition, % at 5 µM. Sufu-KO-LIGHT fibroblasts, Gli luciferase reporter luminescence. 340,000 compounds, 0.74% hits. AID 588413;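 active means inhibition above about 55%, limit read from the data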;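 further: 0% = DMSO-treated cells and 100% = wells with medium but no cells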
COUP-TFII inh = inhibitors of human COUP-TFII (NR2F2) | 370,000 compounds, 0.7% hits | inhibition, % at 8.6 µM | HEK293T NGFI-A luciferase reporter, luminescence;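 active means inhibition above a per-plate cutoff, mean inhibition of test wells between control levels plus 3 SD, cut at about 38% in these data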;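 further: cells cotransfected with COUP-TFII expression vector driving the NGFI-A reporter; 0% = median of COUP-TF2 test wells and 100% = reporter-only cells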
NR5A2 inv ag = suppresses constitutive activity of human LRH-1; 360,000 compounds, 0.13% hits; inhibition, % at 3.6 µM; HEK293T StAR-luciferase reporter, LRH-1 transfected, 24 h; AID 602396; O00482;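 active means inhibition above the mean inhibition of all tested compounds plus 3 SD, cut at about 73% in these data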;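 further: 0% = DMSO wells and 100% = reporter-only cells lacking LRH-1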
Gal4-VP16 ctr = inhibits VP16 reporter, flagging COUP-TFII antagonist hits; shares compounds with COUP-TFII inh; HEK293 Gal4-VP16 luciferase reporter, luminescence; inhibition, % at 8.5 µM; 2,500 compounds, 25% hits; in the data active means inhibition above about 13%
COUP-TFII conf = COUP-TFII (NR2F2) inhibition, confirmation assay; 2,500 compounds, 45% hits; shares compounds with COUP-TFII inh; AID 687008; inhibition, % at 8.5 µM; HEK293 NGFI-A luciferase reporter, luminescence;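 active means mean inhibition over three repeats above a set limit taken from the earlier primary screen, cut at about 38% in these data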;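 further: 100% = cells given the luciferase reporter alone without the COUP-TF2 vector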
* hit, by the source's call. Only some compounds are listed: those with a hit (about 1.3% of all), similar ones and a draw of the others.

For O=C(NCCN1CCC(Cc2ccccc2)CC1)C1CCCN(S(=O)(=O)c2ccc([N+](=O)[O-])cc2)C1 (stereo unspecified) the results were SRC2 inh 24.0 and COUP-TFII inh 25.1.
For CCNc1nc(-c2sc(NC(=O)C(C)(C)C)nc2C)c(-n2cc(-c3ccccc3)nn2)s1 the results were SRC2 inh 12.8, COUP-TFII inh 66.0*, NR5A2 inv ag 60.7, Gal4-VP16 ctr 2.2 and COUP-TFII conf 41.0*.
Cc1ccc(CCNC(=O)C(C)n2nc(C)c3c(C)n(-c4ccccc4)nc3c2=O)cc1 (stereo unspecified) was read as NCOA1 inh 15.6, NCOA3 inh -7.1, SRC2 inh 20.8, Gli-Sufu block -1.9, COUP-TFII inh 1.5 and NR5A2 inv ag 5.3.
Screening CC(C)N1Cc2nnn(Cc3ccccc3)c2-c2cc(N3CCCC3)ccc2S1(=O)=O returned SRC2 inh 7.6 and COUP-TFII inh -12.6.
For Cc1ccc(C(=O)Nc2ncc([N+](=O)[O-])s2)cc1 the results were NCOA1 inh 2.8, NCOA3 inh 3.9, SRC2 inh 61.9*, Gli-Sufu block 60.1*, COUP-TFII inh 63.5*, NR5A2 inv ag -28.3, Gal4-VP16 ctr -16.1 and COUP-TFII conf 5.7.
`CN(C)c1ccc(/C=N/N=C2/NC(=O)/C(=C/c3ccc([N+](=O)[O-])cc3)S2)cc1` gave NCOA1 inh 26.1, NCOA3 inh 13.8, SRC2 inh 25.0, Gli-Sufu block 5.5, COUP-TFII inh 40.8*, NR5A2 inv ag -3.6, Gal4-VP16 ctr -57.6 and COUP-TFII conf 35.7.
Screening CSc1ccc(NC(=O)Nc2cccn(Cc3ccccc3F)c2=O)cc1 returned NCOA1 inh -15.3, NCOA3 inh -17.8, SRC2 inh -21.3, Gli-Sufu block -32.5, COUP-TFII inh 38.9*, NR5A2 inv ag -23.1, Gal4-VP16 ctr -72.8 and COUP-TFII conf -7.7.
O=C(Nc1ccccc1C(=O)O)c1cc(S(=O)(=O)N2CCCCC2)c(Cl)cc1Cl was read as NCOA1 inh -21.4, NCOA3 inh -1.6, SRC2 inh 0.7, Gli-Sufu block -16.7, COUP-TFII inh 40.2*, NR5A2 inv ag -3.3, Gal4-VP16 ctr -10.8 and COUP-TFII conf 19.3.
Screening CCCCNC(=O)C[C@H]1C[C@@]2(C(=O)OC)C(=C[C@H](C3CCCC3)O[C@@H]2C)N(Cc2cccc3ccccc23)C1=O returned SRC2 inh -0.8 and COUP-TFII inh 4.1.
CC(C)=CCC[C@@]1(C(=O)O)[C@@H]2C/C=C(\C)CC/C=C(\C)CC[C@H]1[C@]1(CC2)CO1 was read as SRC2 inh 9.2 and COUP-TFII inh -2.1.
Screening Cc1c[nH]c2cccc(-c3cc4ccccc4o3)c12 returned SRC2 inh -24.6 and COUP-TFII inh -10.5.
O=C(Nc1ccc(Oc2ccccc2)cc1)c1csc([C@H]2C[C@H](O)[C@@H](CO)O2)n1 was read as NCOA1 inh 11.4, NCOA3 inh 10.2, SRC2 inh 17.3, COUP-TFII inh 76.9*, NR5A2 inv ag 44.5, Gal4-VP16 ctr -4.5 and COUP-TFII conf 61.1*.
`CCOc1ccc(CCNC(=O)c2cc3sccc3n2Cc2cccc(C)c2)cc1OCC` gave COUP-TFII inh 21.0.
O=C(CCN1CCOCC1)c1ccc(N2CCCCC2)cc1 was read as NCOA1 inh 10.8, NCOA3 inh 24.1, SRC2 inh 62.7*, Gli-Sufu block -22.5, COUP-TFII inh 59.7*, NR5A2 inv ag 31.6, Gal4-VP16 ctr 39.2* and COUP-TFII conf 39.9*.
`CCOC(=O)[C@@]12CN(C(=O)OC(C)(C)C)CC=C1N(Cc1ccc(OC)cc1)C(=O)[C@H]2CC(=O)N1CCSCC1` gave SRC2 inh -12.4 and COUP-TFII inh -11.7.
`Cc1ccc(NC(=O)C2CCN(S(=O)(=O)c3ccc4c(c3)NC(=O)C(C)S4)CC2)cc1Cl` (stereo unspecified) gave NCOA1 inh 13.2, NCOA3 inh 20.6, SRC2 inh 18.2, Gli-Sufu block 59.6*, COUP-TFII inh 64.4*, NR5A2 inv ag 0.8, Gal4-VP16 ctr 12.6 and COUP-TFII conf 46.9*.
For c1ccc(C[n+]2cccc3c4ccccc4ccc32)cc1 the results were NCOA1 inh 19.2, NCOA3 inh 32.6, SRC2 inh 18.9, Gli-Sufu block -6.2, COUP-TFII inh 52.8*, NR5A2 inv ag 60.6, Gal4-VP16 ctr 3.0 and COUP-TFII conf 44.9*.
For Cc1ccc(NC(=O)c2cc(S(=O)(=O)N3CCCCC3)cs2)cc1 the results were NCOA1 inh 7.3, NCOA3 inh -7.0, SRC2 inh 36.7, Gli-Sufu block 1.4, COUP-TFII inh 47.8*, NR5A2 inv ag 19.1, Gal4-VP16 ctr 1.9 and COUP-TFII conf 19.1.
`Cc1ccc(S(=O)(=O)N2CCCCC2)cc1NCC(=O)Nc1ccc(Br)cc1F` gave NCOA1 inh 8.6, NCOA3 inh 9.4, SRC2 inh 17.7, COUP-TFII inh 54.6*, NR5A2 inv ag 19.4, Gal4-VP16 ctr 0.9 and COUP-TFII conf 26.6.
For Cc1ccc(S(=O)(=O)NCC(=O)NCc2ccncc2)cc1 the results were NCOA1 inh -0.1, NCOA3 inh 12.9, SRC2 inh -1.7, Gli-Sufu block -11.7, COUP-TFII inh -4.4 and NR5A2 inv ag 17.8.
Screening CCCCCCCCNS(=O)(=O)/C=C/c1ccccc1CNC(=O)OC(C)(C)C returned SRC2 inh -23.2 and COUP-TFII inh -18.1.
For CCCCCCCCN1CCS(=O)(=O)N(Cc2ccccc2)C(C(=O)OC)C1 (stereo unspecified) the results were SRC2 inh 19.4 and COUP-TFII inh 5.0.
CC[C@H]1C=C[C@@H](C(=O)NS(=O)(=O)c2ccc(C)cc2)N(C(C)=O)C1 was read as SRC2 inh -6.3 and COUP-TFII inh 7.8.
COc1cccc(CNc2nc(NCC3CC3)nc3ccsc23)c1 was read as NCOA1 inh 16.7, NCOA3 inh 3.7, SRC2 inh 6.1, COUP-TFII inh 43.1*, NR5A2 inv ag 23.6, Gal4-VP16 ctr -1.4 and COUP-TFII conf 19.9.
Screening O=C(NCCO)c1cc2ccccc2cc1O returned NCOA1 inh -5.2, NCOA3 inh 11.3, SRC2 inh 1.2, Gli-Sufu block -1.5, COUP-TFII inh -14.7 and NR5A2 inv ag 6.3.
CCCCCCCCCCOC(=O)Cn1c(COc2ccccc2OC)[n+](C)c2ccccc21 was read as NCOA1 inh 15.5, NCOA3 inh 11.3, SRC2 inh -25.8, Gli-Sufu block 84.8*, COUP-TFII inh 43.8*, NR5A2 inv ag 22.3, Gal4-VP16 ctr 4.2 and COUP-TFII conf 35.6.
`Cc1nc(NC2CCCC2)c2nnn(Cc3ccccc3)c2n1` gave SRC2 inh 16.9 and COUP-TFII inh -5.5.
Screening O=C(Nc1ccc(OCCO)cc1)c1csc([C@@H]2O[C@H](CO)[C@H](O)[C@H](O)[C@H]2O)n1 returned NCOA1 inh -5.9, NCOA3 inh -3.7, SRC2 inh -15.3, COUP-TFII inh 2.3 and NR5A2 inv ag 2.7.
For COC(=O)[C@]12C[C@H](CC(=O)NCc3ccccc3)C(=O)N(Cc3cccc4ccccc34)C1=C[C@H](COCc1ccccc1)O[C@@H]2C the results were SRC2 inh -19.5 and COUP-TFII inh -11.6.
Screening COc1ccc(-[n+]2c(C)cc(/C=C3\Sc4ccccc4N3C)cc2C)cc1 returned NCOA1 inh 70.7*, NCOA3 inh 74.5*, SRC2 inh -88.5, COUP-TFII inh 82.3*, NR5A2 inv ag 98.4*, Gal4-VP16 ctr -34.7 and COUP-TFII conf 66.5*.
